Screening data as filed in PubChem.
Sampled rows, rich in hits. Any-hit rate of the full collection: about 13%.
USP28 inh – inhibitors of human USP28 deubiquitinase; inhibition, % at 25 µM; Ubiquitin carboxyl-terminal hydrolase 28 (Homo sapiens), Q96RU2; purified USP28, Ub-rhodamine cleavage fluorescence, 30 min; actives 3% (n = 47,000)
USP8 inh – inhibitors of human USP8 deubiquitinase | Ubiquitin carboxyl-terminal hydrolase 8 (Homo sapiens), P40818 | purified USP8, Ub-rhodamine cleavage fluorescence, 30 min | inhibition, % at 20 µM | actives 4.2% (n = 47,000) | AID 1645853, 2021
USP30 inh – inhibitors of human USP30 deubiquitinase | actives 5.3% (n = 47,000) | purified USP30, Ub-rhodamine cleavage fluorescence | inhibition, % at 25 µM
USP17 block – inhibitors of human USP17 deubiquitinase | Ubiquitin carboxyl-terminal hydrolase 17-like protein 5 (Homo sapiens), A8MUK1 | AID 1645855, 2021 | actives 6.5% (n = 47,000) | inhibition, % at 50 µM | purified USP17, Ub-rhodamine cleavage fluorescence, 3 h
Target sequence (A8MUK1 whole entry, looked up): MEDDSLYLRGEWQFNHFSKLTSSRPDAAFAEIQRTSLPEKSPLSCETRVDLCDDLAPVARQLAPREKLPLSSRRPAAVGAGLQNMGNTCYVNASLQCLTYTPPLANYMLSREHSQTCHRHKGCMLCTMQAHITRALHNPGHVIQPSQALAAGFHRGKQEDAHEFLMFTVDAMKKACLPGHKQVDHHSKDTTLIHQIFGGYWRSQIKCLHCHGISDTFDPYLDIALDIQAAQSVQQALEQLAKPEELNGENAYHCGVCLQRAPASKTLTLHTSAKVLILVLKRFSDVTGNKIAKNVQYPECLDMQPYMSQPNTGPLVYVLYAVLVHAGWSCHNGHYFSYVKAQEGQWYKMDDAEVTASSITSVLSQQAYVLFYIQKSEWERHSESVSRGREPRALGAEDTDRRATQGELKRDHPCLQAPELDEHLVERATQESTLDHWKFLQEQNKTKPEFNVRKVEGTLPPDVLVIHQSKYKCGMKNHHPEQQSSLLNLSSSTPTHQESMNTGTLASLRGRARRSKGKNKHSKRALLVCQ
Each line names hits and unclear results; the compound was inactive in the other large screens. No stated cut-off is given here; in the data, active means inhibition above about 30%; inactive means the rest.

Cc1ccccc1N1C(=O)/C(=C\c2cccn2C)c2ccccc2C1=O	USP17 block 61
O=C(Nc1nnc2n1CCCS2)c1cccc(Cl)c1	USP28 inh 59
Cc1nc(-c2ccccc2F)sc1C(=O)NCc1ccc(S(N)(=O)=O)cc1	none
NC(=O)c1nc(-c2ccc(OCc3ccccc3)cc2)nc2c1[nH]c(=O)n2-c1ccc2c(c1)OCO2	USP8 inh 49
COc1cc(-c2cc(-c3ccccc3Br)nc(N)c2C#N)cc(OC)c1OC	none
COc1ccc(-c2nc(CNC(=O)Cc3ccc(Cl)cc3)cs2)cc1	USP17 block 35.5
CC1CCc2sc(NC(=O)c3ccccc3Oc3ccccc3)c(C(N)=O)c2C1 (configuration not stated)	USP17 block 82.8
O=C(NCc1ccccc1)c1ccc2nnc(-c3ccccc3)n2c1	none
O=C(NCc1ccc(F)cc1)c1ccc(-c2cccs2)cc1	USP17 block 59 (no result: USP28 inh, USP30 inh)
O=C(c1nnsc1Sc1ccc(Cl)cc1)N1CCCCC1	none
COc1ccc(Cn2nnc(C(=O)N3CCSCC3)c2-n2cccc2)cc1	USP17 block 33
Nc1ncnc2c1ncn2[C@@H]1O[C@H](CO)C[C@@H]1O	USP28 inh 43.6, USP17 block 49.6
Cc1cc(NC(=O)c2cccc(N3CCOCC3)n2)n(-c2ccc(Cl)cc2)n1	USP8 inh 52
COc1ccc(NC(=O)CN2C(=O)c3ccccc3Sc3ccc(C(=O)N4CCCC4)cc32)cc1OC	USP17 block 55.0
Cc1ccc(CC(=O)NCCS(=O)(=O)c2ccc(Br)cc2)cc1	none
Cc1ccc(-c2cc(-c3ccc(F)cc3)[nH]c(=O)c2C#N)cc1	USP17 block 67 (no result: USP28 inh, USP30 inh)
O=C(Nc1ccc(S(=O)(=O)Nc2cc(Cl)cc(Cl)c2)cc1)c1c(F)cccc1Cl	USP17 block 43.5
COc1cc(-c2nc(C(N)=O)c3[nH]c(=O)n(CC4CCCO4)c3n2)ccc1O (configuration not stated)	none
COc1ccc(Cn2nccc2NC(=O)C(C)Oc2ccc(C)c(C)c2)cc1 (configuration not stated)	USP17 block 63 (no result: USP28 inh, USP30 inh)
Cc1cccnc1-n1c(C)c(C)c2c1ncn1nc(-c3ccco3)nc21	USP17 block 40
c1ccc(CCNc2ncnc3c2sc2nc(N4CCOCC4)c4c(c23)CCC4)cc1	none
CCn1c(=O)c2sccc2n2c(CCC(=O)NC3CCCCCC3)nnc12	none
Cc1ccc(-n2c(N)c(C(=O)NCCc3ccccc3F)c3nc4ccccc4nc32)cc1	USP8 inh 34
O=C(C(c1ccccc1)c1ccccc1)N1CCC(c2nc3c(nnn3Cc3c(F)cccc3Cl)c(=O)[nH]2)CC1	USP28 inh 37.6, USP30 inh 44.2, USP17 block 51.4
Fc1ccc(-c2ccc(SCc3nc(-c4ccc(Cl)cc4)no3)nn2)cc1	none
CSCC[C@H](NC(=O)N1CCn2c1nc1ccccc12)C(=O)N[C@H](Cc1ccccc1)C(=O)O	none
O=C(NCc1cccc(NC(=O)C2CC2)c1)Nc1cccc2ccccc12	USP17 block 54
CCCCOc1cccc(C(=O)Nc2nc3ccc(S(C)(=O)=O)cc3s2)c1	USP30 inh 36
Cc1ccc(Nc2nc(C(=O)N3CCN(c4ccccn4)CC3)cc3occc23)cc1Cl	none
Cc1ccccc1CNC(=O)c1cc2occc2c(Nc2ccc(F)cc2)n1	USP8 inh 55.4
CC(C)Cn1nc(C(=O)N(CCc2cccs2)Cc2cccs2)c2ccccc2c1=O	USP17 block 33
COCCCn1c(SCC(=O)Nc2ccccc2C(=O)OC)nc2ccccc2c1=O	USP30 inh 69.7, USP17 block 42.4
COc1ccc(C)cc1NC(=O)C1CC(=O)Nc2nc(SCc3ccccc3)nn21 (configuration not stated)	USP17 block 53
COc1ccccc1/C=C(\C(=O)N1CCN(Cc2ccccc2)CC1)c1ccccc1	USP30 inh 40
CCCCn1c(=O)[nH]c2c(C(=O)N(C)Cc3ccccc3)snc2c1=O	none
CS(=O)(=O)c1cc(Cl)cnc1C1CCCN(C(=O)c2ccn[nH]2)C1 (configuration not stated)	none
CCn1c(=O)c(-c2ccc(C(=O)Nc3cc(C)ccc3OC)cc2)nc2cccnc21	USP17 block 37
O=C(Nc1cccc2ccccc12)C1CCCN(S(=O)(=O)Cc2ccccc2)C1 (configuration not stated)	USP8 inh 32, USP17 block 73
Cc1nc(Nc2ccc(F)cn2)sc1C(=O)NCc1ccccn1	none (no result: USP17 block)
CCc1nnc(C2CCN(S(=O)(=O)c3ccc(Cl)cc3)CC2)s1	none
O=S(=O)(Nc1nnc(C2CC2)s1)c1cccc2nonc12	USP17 block 37.2 (no result: USP28 inh, USP30 inh)
Cn1c(=O)c2c(ncn2CCCOc2ccc(F)cc2)n(C)c1=O	none
Cc1cc(C)c(C#N)c(SCC(=O)Nc2ccc3c(c2)OCO3)n1	none
CC(Nc1ncnc2c1sc1nc(N3CCOCC3)c3c(c12)CCC3)c1ccccc1 (configuration not stated)	USP17 block 51
Cc1nn(-c2cccc(F)c2)c2c1C(C(=O)c1ccc(Cl)s1)CC(=O)N2 (configuration not stated)	USP30 inh 50
Clc1ccccc1CSc1ncnc2c1oc1ccccc12	USP17 block 41.0
c1ccc2oc(CN3CC[C@H](c4nnc(-c5ccncc5)o4)C3)cc2c1	USP8 inh 34.1
CCCc1nn(C)c2c(=O)[nH]c(-c3cc(S(=O)(=O)N4CCOCC4)ccc3OCC)nc12	none
O=C(COC(=O)c1ccc2c(c1)S(=O)(=O)N=C1CCCCCN12)NCCc1ccc(F)cc1	none (no result: USP17 block)
Cc1cnc(N2C[C@H]3C[C@H](C(=O)NCC(C)C)[C@@H](C2)O3)nc1	none
Cn1c(SCC(=O)c2ccc(F)cc2)nnc1-c1cc2ccccc2o1	USP8 inh 41, USP30 inh 88, USP17 block 73
COc1ccc(NC(=O)CCc2c(C)nn3cnnc3c2C)cc1	none
O=C(Nc1nc2ccccc2s1)C1CC(=O)N(c2ccccc2)C1 (configuration not stated)	none
Cc1ccc(S(=O)(=O)CCc2nc(-c3ccc4c(c3)ncn4C)no2)cc1	none (no result: USP28 inh, USP30 inh)
O=C(c1ccc(Cl)cc1)[C@@H]1[C@H](C(=O)OC(c2ccccc2)c2ccccc2)N2c3ccccc3C=CC2[C@@]12C(=O)Nc1ccccc12 (some centres not stated)	USP8 inh 52.2
Cc1ccc(C(=O)C2CC(=O)Nc3c2c(C)nn3-c2ccc(C)c(C)c2)s1 (configuration not stated)	USP30 inh 50, USP17 block 70
CCC(=O)Nc1cccnc1-c1ccc(C(=O)NCc2ccc(F)cc2)cc1	none
CCC(C(=O)NCCc1ccccc1)(C(F)(F)F)C(F)(F)F	none
COc1ccc(NC(C)=O)cc1S(=O)(=O)N(CC(=O)Nc1ccc(C)cc1)CC(=O)Nc1ccc(C)cc1	USP17 block 33.6
COc1ccc(Cl)c(NC(=O)C2CC(=O)Nc3cc(-c4ccccc4)nn32)c1 (configuration not stated)	USP8 inh 32, USP17 block 57
CCCn1c(=O)c2sccc2n2c(CCC(=O)NC3CCC(C)CC3)nnc12 (configuration not stated)	USP30 inh 40.5 (no result: USP17 block)
Cc1ccccc1NC(=O)Cn1cccc(-c2nc(-c3ccccc3)no2)c1=O	none
O=C(NCc1ccc(Cl)c(Cl)c1)c1cc(S(=O)(=O)N2CCC3(CC2)OCCO3)ccc1F	USP28 inh 36
Cc1cc(C)cc(NC(=O)Cc2nnc3ccc(-c4nc(C)no4)cn23)c1	none
Cc1cc2nc(Oc3cccc(C(F)(F)F)c3)c3ccccc3n2n1	USP30 inh 48.9, USP17 block 35.4
